Reference: PubChem BioAssay (EPA / NIEHS)
Inconclusive results are not listed. Activity calls are given as the source filed them. Rule for the calls, unless noted: active = hit-call score of the fitted dose curve at least 0.9, where 1 is the maximum; inactive = score below 0.9.

Experiments:
[1] = read-out: Nuclear factor erythroid 2-related factor 2 (Homo sapiens) (UniProt Q16236); assay: LTEA_HepaRG_NFE2L2: Life Technologies and Expression Analysis (LTEA) Assay for Nuclear factor erythroid 2-related factor 2 (NFE2L2) Transcription Factor using HepaRG (AID 2283527); details: mRNA level, 48 h; actives raise or lower the signal;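 note: TaqMan qRT-PCR transcript level normalised to ACTB GAPDH and POLR2A housekeeping genes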
Method in brief: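 Differentiated human HepaRG cells in serum-free induction medium were exposed for 48 h to eight concentrations (top 100 uM, half-log dilutions, 0.5% DMSO), in duplicate. NFE2L2 mRNA was quantified by TaqMan qRT-PCR, normalized to ACTB, GAPDH and POLR2A, with bidirectional fitting versus DMSO.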

[2] = read-out: succinate dehydrogenase complex iron sulfur subunit B (SDHB), SDHB (gene 6390); assay: LTEA_HepaRG_SDHB: Life Technologies and Expression Analysis (LTEA) Assay for succinate dehydrogenase complex iron sulfur subunit B (SDHB) using HepaRG (AID 2283528); details: mRNA level, 48 h; actives raise or lower the signal
Method in brief: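 HepaRG cells (~100,000/well, plated 48 h) exposed in duplicate for 48 h in serum-free induction medium to 8-point half-log series from 100 uM in 0.5% DMSO; mRNA by qRT-PCR normalised to ACTB, GAPDH, POLR2A; bidirectional fit versus DMSO.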

[3] = read-out: Signal transducer and activator of transcription 3 (Homo sapiens) (UniProt P40763); assay: LTEA_HepaRG_STAT3: Life Technologies and Expression Analysis (LTEA) Assay for Signal transducer and activator of transcription (STAT3) using HepaRG (AID 2283529); details: mRNA level, 48 h; actives raise or lower the signal
Method in brief: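 Differentiated human HepaRG cells in serum-free induction medium were exposed in duplicate for 48 h to eight half-log concentrations up to 100 uM in 0.5% DMSO. STAT3 mRNA was quantified by TaqMan qRT-PCR, normalized to ACTB, GAPDH and POLR2A, and fitted bidirectionally against DMSO.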

[4] = read-out: solute carrier (SLCO1B1), SLCO1B1 (gene 10599); assay: LTEA_HepaRG_SLCO1B1: Life Technologies and Expression Analysis (LTEA) Assay for solute carrier (SLCO1B1) using HepaRG (AID 2283530); details: mRNA level, 48 h; actives raise or lower the signal
Method in brief: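 Human HepaRG cultures treated for 48 h with an eight-concentration half-log series topping at 100 uM; SLCO1B1 measured by qRT-PCR and fitted bidirectionally relative to DMSO.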

[5] = read-out: sulfotransferase 2A1 (SULT2A1), SULT2A1 (gene 6822); assay: LTEA_HepaRG_SULT2A1: Life Technologies and Expression Analysis (LTEA) Assay for sulfotransferase 2A1 (SULT2A1) using HepaRG (AID 2283531); details: mRNA level, 48 h; actives raise or lower the signal
Method in brief: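 Gene-expression endpoint in a human liver cell line: SULT2A1 mRNA change after 48 h chemical treatment, curves fitted in both directions relative to 0.5% DMSO vehicle. Concentrations spanned eight half-log steps from 100 uM.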

[6] = read-out: Transforming Growth Factor (TGFA), TGFA (gene 7039); assay: LTEA_HepaRG_TGFA: Life Technologies and Expression Analysis (LTEA) Assay for Transforming Growth Factor (TGFA) using HepaRG (AID 2283532); details: mRNA level, 48 h; actives raise or lower the signal
Method in brief: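 Differentiated human HepaRG cells, plated 48 h then switched to serum-free induction medium, were exposed in duplicate for 48 h to 8-point half-log series from 100 uM in 0.5% DMSO. TGFA mRNA measured by qRT-PCR, normalized to ACTB/GAPDH/POLR2A, bidirectional fit versus DMSO.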

[7] = read-out: Transforming Growth Factor (TGFB1), TGFB1 (gene 7040); assay: LTEA_HepaRG_TGFB1: Life Technologies and Expression Analysis (LTEA) Assay for Transforming Growth Factor (TGFB1) Transporter using HepaRG (AID 2283533); details: mRNA level, 48 h; actives raise or lower the signal
Method in brief: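 Eight-point concentration-response (max 100 uM, half-log) in HepaRG under serum-free induction conditions, 48 h. TGFB1 mRNA by qRT-PCR, housekeeping-normalized.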

TIMP1, TIMP1 (gene 7076) = assay: LTEA_HepaRG_TIMP1: Life Technologies and Expression Analysis (LTEA) Assay for TIMP1 using HepaRG (AID 2283534); details: mRNA level, 48 h; actives raise or lower the signal;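 note: TaqMan qRT-PCR signal normalized to ACTB GAPDH and POLR2A housekeeping genes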
Method in brief: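 TIMP1 induction or repression in HepaRG cells after 48 h chemical exposure (eight concentrations, highest 100 uM), assessed by normalized qRT-PCR with bidirectional fitting to DMSO controls.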

[8] = read-out: Tumor necrosis factor receptor 1 (TNFRSF1A), TNFRSF1A (gene 7132); assay: LTEA_HepaRG_TNFRSF1A: Life Technologies and Expression Analysis (LTEA) Assay for Tumor necrosis factor receptor 1 (TNFRSF1A) using HepaRG (AID 2283535); details: mRNA level, 48 h; actives raise or lower the signal
Method in brief: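 Assay uses 48 h chemical treatment of differentiated HepaRG monolayers, tested in duplicate at eight concentrations from 100 uM downward in 0.5% DMSO. mRNA is normalized to ACTB, GAPDH and POLR2A, with induction or suppression fitted relative to vehicle.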

[9] = read-out: Thyroid Hormone Responsive (THRSP), THRSP (gene 7069); assay: LTEA_HepaRG_THRSP: Life Technologies and Expression Analysis (LTEA) Assay for Thyroid Hormone Responsive (THRSP) using HepaRG (AID 2283536); details: mRNA level, 48 h; actives raise or lower the signal
Method in brief: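 Differentiated human HepaRG cells were exposed in duplicate for 48 h in serum-free induction medium to eight concentrations (top 100 uM, half-log steps, 0.5% DMSO). Expression was quantified by TaqMan qRT-PCR, normalized to ACTB, GAPDH and POLR2A, with bidirectional fitting against DMSO.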

[10] = read-out: Cellular tumor antigen p53 (Homo sapiens) (UniProt P04637); assay: LTEA_HepaRG_TP53: Life Technologies and Expression Analysis (LTEA) Assay for Tumor Protein P53 (TP53) using HepaRG (AID 2283537); details: mRNA level, 48 h; actives raise or lower the signal
Method in brief: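 Differentiated HepaRG cells in serum-free induction medium exposed 48 h in duplicate to 8 half-log concentrations, top 100 uM, 0.5% DMSO. TP53 mRNA by TaqMan qRT-PCR (Fluidigm), normalized to ACTB, GAPDH, POLR2A; fitted bidirectionally versus DMSO.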

[11] = read-out: UDP glucuronosyltransferase (UGT1A1), UGT1A1 (gene 54658); assay: LTEA_HepaRG_UGT1A1: Life Technologies and Expression Analysis (LTEA) Assay for UDP glucuronosyltransferase (UGT1A1) using HepaRG (AID 2283538); details: mRNA level, 48 h; actives raise or lower the signal
Method in brief: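 Differentiated human HepaRG cells in serum-free induction medium were exposed in duplicate for 48 h to eight half-log concentrations up to 100 uM in 0.5% DMSO. UGT1A1 mRNA was quantified by TaqMan qRT-PCR, normalized to ACTB, GAPDH and POLR2A, and fitted bidirectionally against DMSO.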

[12] = read-out: UDP glucuronosyltransferase (UGT1A6), UGT1A6 (gene 54578); assay: LTEA_HepaRG_UGT1A6: Life Technologies and Expression Analysis (LTEA) Assay for UDP glucuronosyltransferase (UGT1A6) using HepaRG (AID 2283539); details: mRNA level, 48 h; actives raise or lower the signal
Method in brief: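 Measures mRNA change in HepaRG hepatic cells exposed 48 h to chemicals (eight-point, maximum 100 uM, 0.5% DMSO vehicle) in serum-free induction medium. Expression normalized to endogenous controls; DMSO served as negative control and baseline.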

[13] = read-out: X-box binding protein 1 (XBP1), XBP1 (gene 7494); assay: LTEA_HepaRG_XBP1: Life Technologies and Expression Analysis (LTEA) Assay for X-box binding protein 1 (XBP1) using HepaRG (AID 2283540); details: mRNA level, 48 h; actives raise or lower the signal
Method in brief: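 Eight concentrations (half-log, highest 100 uM, 0.5% DMSO) tested in duplicate on HepaRG cells over 48 h in serum-free induction medium; qRT-PCR of XBP1 normalised to ACTB, GAPDH, POLR2A.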

[14] = LTEA_HepaRG_LDH_cytotoxicity: Cytotoxicity Assessment in the Life Technologies and Expression Analysis (LTEA) Assay (AID 2283563; active = hit-call score of the fitted dose curve at least 0.9, where 1 is the maximum)
Method in brief: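 Spent-medium LDH after 48 h chemical exposure of HepaRG cells in serum-free induction medium; eight concentrations, half-log dilutions from 100 uM, duplicate wells, fitted upward relative to 0.5% DMSO.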

[15] = Tanguay_ZF_120hpf_MORT_legacy: (Legacy) Oregon State University Tanguay Lab 120 Hour Post-fertilization zebrafish Assay for Mortality (AID 2283633; active = hit-call score of the fitted dose curve at least 0.9, where 1 is the maximum)
Method in brief: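 Single dechorionated Tropical 5D embryos were held with test chemical (0.64% DMSO final) from 6 to 120 hpf at 28C under foil. Deaths at 24 or 120 hpf were recorded as binary calls, analysed for increase over DMSO controls.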

[16] = Tanguay_ZF_120hpf_YSE_legacy: (Legacy) Oregon State University Tanguay Lab 120 Hour Post-fertilization zebrafish Assay for Yolk Sac Edema (AID 2283634; active = hit-call score of the fitted dose curve at least 0.9, where 1 is the maximum)
Method in brief: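 Single dechorionated embryos were held in sealed plates at 28C with test chemical (0.64% DMSO final) from 6 hpf until 120 hpf. Edema of the yolk sac was then recorded as a binary endpoint; non-mortality endpoints were skipped for dead embryos.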

[17] = Tanguay_ZF_120hpf_EYE_legacy: (Legacy) Oregon State University Tanguay Lab 120 Hour Post-fertilization zebrafish Assay for Eye Malformation (AID 2283636; active = hit-call score of the fitted dose curve at least 0.9, where 1 is the maximum;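 note: binary presence or absence of eye malformation scored by brightfield in 120 hpf larvae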)
Method in brief: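 Dechorionated wild-type Tropical 5D zebrafish embryos were exposed statically from 6 hpf, one per well, to 120 hpf at 28C in sealed, foil-covered plates with 0.64% DMSO. Eye malformation was scored present/absent by brightfield microscopy against DMSO controls.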

[18] = Tanguay_ZF_120hpf_SNOU_legacy: (Legacy) Oregon State University Tanguay Lab 120 Hour Post-fertilization zebrafish Assay for Snout Malformation (AID 2283637; active = hit-call score of the fitted dose curve at least 0.9, where 1 is the maximum)
Method in brief: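 Tropical 5D wild-type zebrafish embryos, dechorionated with pronase at 4 hpf, were exposed singly from 6 hpf to 120 hpf statically at 28C in 0.64% DMSO. Snout malformation was scored present/absent by brightfield microscopy, fitted against DMSO.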

[19] = Tanguay_ZF_120hpf_JAW_legacy: (Legacy) Oregon State University Tanguay Lab 120 Hour Post-fertilization zebrafish Assay for Jaw Malformation (AID 2283638; active = hit-call score of the fitted dose curve at least 0.9, where 1 is the maximum)
Method in brief: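 Wild-type 5D embryos, chorion removed at 4 hpf, dosed singly from 6 hpf; 28C static, sealed, foil-covered, to 120 hpf. Endpoint: jaw defect yes/no (brightfield); mortality excludes scoring.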

Measured: outcome

Sequence of Nuclear factor erythroid 2-related factor 2 (Homo sapiens) (Q16236 whole entry, looked up): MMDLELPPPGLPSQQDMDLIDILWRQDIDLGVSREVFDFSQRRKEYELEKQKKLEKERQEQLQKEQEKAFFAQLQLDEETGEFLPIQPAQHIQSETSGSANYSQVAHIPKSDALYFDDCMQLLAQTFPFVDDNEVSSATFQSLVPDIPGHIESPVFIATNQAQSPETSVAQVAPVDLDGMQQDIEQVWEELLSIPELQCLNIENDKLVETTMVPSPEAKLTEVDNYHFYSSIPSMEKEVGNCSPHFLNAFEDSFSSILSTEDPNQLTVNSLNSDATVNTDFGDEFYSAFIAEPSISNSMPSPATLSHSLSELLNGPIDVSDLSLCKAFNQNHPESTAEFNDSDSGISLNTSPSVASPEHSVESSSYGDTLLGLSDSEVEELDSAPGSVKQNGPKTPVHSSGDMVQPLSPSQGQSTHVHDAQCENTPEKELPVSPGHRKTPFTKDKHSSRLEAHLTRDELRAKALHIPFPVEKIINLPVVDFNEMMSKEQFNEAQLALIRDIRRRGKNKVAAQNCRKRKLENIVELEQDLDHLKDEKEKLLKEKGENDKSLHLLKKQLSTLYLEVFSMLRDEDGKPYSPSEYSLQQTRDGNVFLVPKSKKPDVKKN
Sequence of Signal transducer and activator of transcription 3 (Homo sapiens) (P40763 whole entry, looked up): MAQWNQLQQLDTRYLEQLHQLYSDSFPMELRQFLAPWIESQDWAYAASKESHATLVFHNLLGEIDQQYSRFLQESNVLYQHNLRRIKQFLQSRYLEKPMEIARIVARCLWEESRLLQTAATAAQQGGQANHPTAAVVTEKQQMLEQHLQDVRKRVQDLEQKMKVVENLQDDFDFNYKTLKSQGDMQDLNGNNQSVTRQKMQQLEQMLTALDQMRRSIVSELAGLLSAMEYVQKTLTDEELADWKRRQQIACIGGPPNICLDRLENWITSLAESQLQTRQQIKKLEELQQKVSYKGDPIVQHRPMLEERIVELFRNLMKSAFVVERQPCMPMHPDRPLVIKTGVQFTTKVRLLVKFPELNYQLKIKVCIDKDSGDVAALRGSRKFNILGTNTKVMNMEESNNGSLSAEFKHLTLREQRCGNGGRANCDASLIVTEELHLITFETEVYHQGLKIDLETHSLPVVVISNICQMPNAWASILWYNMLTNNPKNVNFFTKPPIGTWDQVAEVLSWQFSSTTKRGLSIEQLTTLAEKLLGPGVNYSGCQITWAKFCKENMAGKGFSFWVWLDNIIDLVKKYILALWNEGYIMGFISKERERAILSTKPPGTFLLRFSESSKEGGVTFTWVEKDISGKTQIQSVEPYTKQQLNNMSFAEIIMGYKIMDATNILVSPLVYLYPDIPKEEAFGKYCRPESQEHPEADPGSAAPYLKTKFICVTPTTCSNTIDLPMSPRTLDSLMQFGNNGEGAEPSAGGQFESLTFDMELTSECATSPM
Sequence of Cellular tumor antigen p53 (Homo sapiens) (P04637 whole entry, looked up): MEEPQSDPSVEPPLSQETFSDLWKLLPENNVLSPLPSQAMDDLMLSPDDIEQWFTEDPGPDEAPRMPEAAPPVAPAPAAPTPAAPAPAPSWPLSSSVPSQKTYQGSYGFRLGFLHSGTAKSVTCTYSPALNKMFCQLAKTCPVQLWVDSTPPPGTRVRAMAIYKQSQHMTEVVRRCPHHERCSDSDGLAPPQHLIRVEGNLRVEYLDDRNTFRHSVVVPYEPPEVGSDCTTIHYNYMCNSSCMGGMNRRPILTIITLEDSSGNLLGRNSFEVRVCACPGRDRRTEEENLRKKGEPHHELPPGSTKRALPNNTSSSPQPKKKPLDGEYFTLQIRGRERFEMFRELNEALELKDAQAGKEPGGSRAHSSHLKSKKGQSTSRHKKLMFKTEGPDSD

CCC(C)=NO
inactive: all assays above
